Drawing on PubChem BioAssay AID1779 (Sanford-Burnham Center for Chemical Genomics, 2009), this text covers inhibition for 94 compounds.

Among all 290,000 compounds or so, about 160 (0.055%) were called active. The list comes from a sample in which actives are over-represented; it also holds similar structures and randomly drawn compounds. Values without a mark were called inactive. Rule as the data show it: active = inhibition above about 50%; inactive = the rest.

Sequence of Tyrosine-protein phosphatase non-receptor type 22 (Homo sapiens) (Q9Y2R2 whole entry, looked up): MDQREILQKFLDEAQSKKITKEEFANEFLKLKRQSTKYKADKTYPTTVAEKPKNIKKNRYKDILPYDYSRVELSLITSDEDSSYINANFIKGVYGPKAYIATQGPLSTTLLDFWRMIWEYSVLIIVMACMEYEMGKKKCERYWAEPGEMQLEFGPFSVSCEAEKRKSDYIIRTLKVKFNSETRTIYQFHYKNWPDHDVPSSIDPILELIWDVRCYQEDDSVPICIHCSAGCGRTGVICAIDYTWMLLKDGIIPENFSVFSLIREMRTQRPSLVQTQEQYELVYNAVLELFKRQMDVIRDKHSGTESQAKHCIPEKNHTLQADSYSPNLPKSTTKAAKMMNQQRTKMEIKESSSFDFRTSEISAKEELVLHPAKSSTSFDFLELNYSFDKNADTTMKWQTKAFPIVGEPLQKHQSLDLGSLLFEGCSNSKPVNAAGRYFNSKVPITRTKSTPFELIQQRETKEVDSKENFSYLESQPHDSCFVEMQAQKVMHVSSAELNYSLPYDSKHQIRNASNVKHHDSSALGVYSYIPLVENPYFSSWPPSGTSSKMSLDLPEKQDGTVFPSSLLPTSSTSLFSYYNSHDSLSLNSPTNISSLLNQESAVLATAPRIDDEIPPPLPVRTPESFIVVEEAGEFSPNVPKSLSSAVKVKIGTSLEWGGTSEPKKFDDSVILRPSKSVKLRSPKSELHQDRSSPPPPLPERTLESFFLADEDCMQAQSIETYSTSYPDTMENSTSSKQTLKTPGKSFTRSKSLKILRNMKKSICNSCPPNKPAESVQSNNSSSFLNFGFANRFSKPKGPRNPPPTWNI

This test addresses Tyrosine-protein phosphatase non-receptor type 22 (Homo sapiens) (UniProt Q9Y2R2). The test can be described thus: inhibitors of LYP phosphatase, biochemical, fluorescence intensity, uHTS (AID 1779).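 Also: plate controls were vehicle with enzyme for no effect and no enzyme for full effect.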 The settings on record: recombinant LYP phosphatase, at 11.5 µM, stronger effect = higher value.
For the compound `Cc1c([N+](=O)[O-])cc(C(=O)NCc2ccc(F)cc2)cc1[N+](=O)[O-]`, the inhibition was -4.5%.

Regarding `CCC1CCCCN1CCCNC(=O)c1ccc(CS(=O)(=O)Cc2ccc(Cl)cc2)o1` (centres undefined), the inhibition was -7.2%.

Regarding `COc1ccc(CCNC(=O)CCC(=O)N2CCN(S(=O)(=O)c3ccccc3)CC2)cc1OC`, the inhibition was -4.5%.

With `Cc1csc2ncc(C(=O)N3CCCc4ccccc43)c(=O)n12`, the inhibition was -4%.

On to `Cn1cc(Cl)c(C(=O)Nc2cnn(Cc3ccc(F)cc3)c2)n1`, for which the inhibition was -1.2%.

`Cn1nc(-c2ccc(Cl)cc2)nc2c(=O)n(C)c(=O)nc1-2`: the inhibition is -0.7%.

For the compound `OC(COC(c1ccccc1)c1ccccc1)CN1CCOCC1` (centres undefined), the inhibition was 1.2%.

Consider `CCN(CCO)Cc1csc2ccc(C(C)(C)C)cc12`, for which the inhibition is 52.5% (active).

Turning to `CCCCC(C(=O)OCC)C(N)Cc1ccc(F)cc1` (centres undefined), the inhibition is 89.5% (active).

On to `O=C1C=C(NCc2ccccc2)CCC1`, for which the inhibition was -5.3%.

For the compound `CCOc1ccc(NC(=O)CN(c2ccc(C)cc2)S(=O)(=O)c2c(C)nn(C)c2C)cc1`, the inhibition is -8.4%.

With `COc1ccc2[nH]c(C)c(CCNC(=S)Nc3ccccc3C)c2c1`, the inhibition was 0.8%.

In the case of `O=C(CN1C(=O)/C(=C2\SC(=S)N(CCS(=O)(=O)O)C2=O)c2ccccc21)Nc1cccc(Br)c1`, the inhibition was 71% (active).

Regarding `Cc1c(C)n(C(=O)CN2CCN(c3ccccn3)CC2)c2ccccc12`, the inhibition was 5.2%.

On to `COc1ccc(-c2cc(C(=O)NCCc3ccc(S(N)(=O)=O)cc3)c3ccccc3n2)cc1`, for which the inhibition is -2.5%.

For the compound `CC(=O)Nc1ccc(NC(=O)c2c(-c3ccccc3Cl)noc2C)c(C)c1`, the inhibition was -11.5%.

Regarding `CC1=NN(c2ccccc2)C(=O)/C1=C\C=C1\N(C)c2ccccc2C1(C)C`, the inhibition was 6.4%.

Regarding `COc1cc(/C=C(\C#N)C(=O)Nc2cccc(C(=O)O)c2)ccc1OCc1ccc(Cl)cc1`, the inhibition is 15%.

Take `O=C1CCC(c2ccccc2)N1C(=O)c1cccnc1` (centres undefined): the inhibition is 87.4% (active).

With `CCC(=O)NCCc1cc2ccc(C)c(C)c2[nH]c1=O`, the inhibition was 1.7%.

On to `O=C(NC1CCSc2ccccc21)c1ccc(C(F)(F)F)cc1` (centres undefined), for which the inhibition was -7.3%.

`Brc1cc2c(cc1CN1CCc3ccccc3C1)OCO2`: the inhibition was -4.6%.

`CCCCC(CC)C(=O)NCc1ccc(F)cc1` (centres undefined): the inhibition was -9.2%.

As to `CCOC(=O)c1ccc(-c2ccc3c(=O)c4ccccc4n(C)c3c2)cc1F`, the inhibition is -15.2%.

On to `Cc1nn(C(C)C(=O)NCCCN2CCCCCC2)c(=O)c2c1sc1ccccc12` (centres undefined), for which the inhibition was -12.7%.

In the case of `N#C/C(=C\c1ccc(OCc2ccc(F)cc2)cc1)C(=O)Nc1cccc(C(=O)O)c1`, the inhibition is 5.5%.

As to `CC(c1ccccc1)n1c(N2CCN(C)CC2)nc2c1c(=O)[nH]c(=O)n2C` (centres undefined), the inhibition is -0.2%.

Regarding `O=C(Nc1ccccc1C(=O)NCc1ccccc1)c1ccccc1Br`, the inhibition was -1.2%.

As for `CC(=O)Nc1ccc(S(=O)(=O)N2CCC(NC(=O)C(Cc3ccc(C)cc3)NC(C)=O)CC2)cc1` (centres undefined), the inhibition is -16%.

As to `COc1ccc(NC(=O)C2CCCN(S(=O)(=O)c3c(C)n[nH]c3C)C2)c(OC)c1` (centres undefined), the inhibition was -2%.

On to `CCCc1nc(SCC(=O)c2ccc(OC)cc2)c2c(=O)n(C)c(=O)n(C)c2n1`, for which the inhibition was 7.4%.

For the compound `COc1ccccc1OCC(=O)OCC(=O)Nc1ncc(Cl)cc1Cl`, the inhibition was -9.7%.

As to `COc1ccccc1N1CCN(C(=O)C2CCN(C(=O)c3ccccc3C)CC2)CC1`, the inhibition was -10.9%.

As for `COc1cc(=O)n(C)c2cc(N(C)C)ccc12`, the inhibition is -9.9%.

As to `C=CCn1c(C)cc(C(=O)CN2NS(=O)(=O)c3ccccc3C2=O)c1C`, the inhibition was -3.8%.

For the compound `CCC(=O)Nc1ccc2nc3c(=O)[nH]c(=S)[nH]c3nc2c1`, the inhibition was -5.4%.

Turning to `CC/C(=N\O)c1c(O)c2c(n(-c3ccccc3)c1=O)CCCC2`, the inhibition was 3.9%.

With `CCN(CCCNC(=O)C1CCN(S(=O)(=O)c2cccc3nonc23)CC1)Cc1ccccc1`, the inhibition is -4.7%.

With `Cc1ccc(N2C(=O)c3ccc(C(=O)O)cc3C2=O)cc1C`, the inhibition is -1.9%.

Take `FC(F)(F)c1cc(Cl)c2nnc(-c3cccnc3)n2c1`: the inhibition was -4.4%.

Turning to `C=CCc1cccc2cc(C(=O)Nc3ccc(S(=O)(=O)Nc4nnc(CC)s4)cc3)c(=O)oc12`, the inhibition was 71.3% (active).

`COc1ccc(OC(C)C(=O)N2CC(C)OC(C)C2)cc1` (centres undefined): the inhibition was 63.6% (active).

Consider `Cc1nn(Cc2ccc(Cl)cc2)c(C)c1NC(=O)CSc1n[nH]c(C)c1[N+](=O)[O-]`, for which the inhibition was -3.2%.

Consider `CCC(C)NCCOCCOc1ccc(Cl)cc1Br` (centres undefined), for which the inhibition was -3.3%.

As for `c1ccc2c(CN3CCOCC3)csc2c1`, the inhibition was -4.5%.

On to `COc1ccc2c(OC)cc(=O)n(C)c2c1`, for which the inhibition was 59.6% (active).

Turning to `CCCCCOc1ccc(CN2CCOCC2)cc1Cl`, the inhibition was 50.2% (active).

Take `COc1ccc(CNC(=O)c2cc(-c3cc(C)ccc3O)n[nH]2)cc1`: the inhibition was -3.7%.

As to `COC(=O)N/N=C(\C)c1ccccc1OC(F)F`, the inhibition is -1.7%.

Turning to `COC(=O)c1ccc2c(c1)NC(=O)C(N1CCCCC1)S2` (centres undefined), the inhibition is 1%.

Turning to `Cc1noc(C)c1COC(=O)c1ccc(S(=O)(=O)N2CCCCC2)cc1`, the inhibition was -3.8%.

In the case of `CC(C)n1c(C(=O)OCC(=O)NCc2ccc3c(c2)OCO3)cc2sccc21`, the inhibition was -13%.

On to `CS(=O)(=O)N1CCN(C(=O)c2ccncc2)CC1`, for which the inhibition is -7.1%.

As to `Cn1c(SCC(=O)N2CCN(c3ccccc3)CC2)nnc1-c1ccccc1`, the inhibition was -8.4%.

On to `CCOC(=O)CC1(NC(=O)c2cc(COc3ccc(F)c(F)c3)on2)CCCCC1`, for which the inhibition was -5.7%.

For `COc1ccc(C2CC(c3ccc(C)cc3)=NN2C(=O)CCC(=O)O)cc1OC` (centres undefined), the inhibition was 89.2% (active).

In the case of `O=C(O)C1Nc2c(cccc2C(F)(F)F)C2C=CCC12` (centres undefined), the inhibition was -2.1%.

Regarding `CCOC(=O)c1sc2nc3c(SCC(=O)O)cc(C(=O)c4cc(F)ccc4O)cn3c(=O)c2c1C`, the inhibition was 5.2%.

Take `O=C(NCCc1ccccn1)C1CCN(S(=O)(=O)c2ccc(Cl)cc2)CC1`: the inhibition was -6.8%.

As to `CSCCC(NC(=O)c1ccccc1)C(=O)N(C)CC(=O)Nc1ccc(N2CCOCC2)cc1` (centres undefined), the inhibition was -6.8%.

As for `Cc1ccc(OCC(=O)N/N=C/c2ccco2)cc1`, the inhibition is -5.1%.

Regarding `N#C/C(=C(/O)c1ccc(C(=O)c2ccccc2)cc1)c1nc2ccccc2[nH]1`, the inhibition is -4.1%.

Regarding `O=c1c(-c2ccccc2)c(O)c2c(n1-c1ccccc1)CCCC2`, the inhibition is 66.2% (active).

Take `Brc1ccc(C2Nc3cccc4cccc(c34)N2)o1`: the inhibition is 80.6% (active).

As for `CN(C(=O)COc1cc(C(F)(F)F)nn1C)c1ccccc1`, the inhibition was -13.5%.

On to `CCOC(=O)c1ccc(N2C(=O)C3C(/C=C/c4ccccc4)OC4(C(=O)c5ccccc5C4=O)C3C2=O)cc1` (centres undefined), for which the inhibition is 7.3%.

For the compound `COc1ccc(/C=N/NC(=O)COc2ccc3ccccc3c2)c(C(=O)O)c1OC`, the inhibition is -2.9%.

For the compound `O=C(CCN1C(=O)c2ccccc2C1=O)NCc1ccco1`, the inhibition was -4.2%.

Regarding `COc1cccc(-c2onc3ccc(C(=O)/C=C/N(C)C)cc23)c1`, the inhibition is 2.8%.

Turning to `COc1ccc2c(-c3ccccc3)cc(N3CCOCC3)nc2c1`, the inhibition was 72.7% (active).

Turning to `COc1ccc(OCC(=O)N/N=C/c2ccc(OC)c(OC)c2C(=O)O)cc1`, the inhibition was 53.1% (active).

Consider `CN1CCN(S(=O)(=O)c2cccc(C(=O)NCCOc3ccccc3F)c2)CC1`, for which the inhibition was -15.4%.

With `N#C/C(=C/c1ccccc1OCc1ccc(F)cc1)c1ccc(C(=O)O)cc1`, the inhibition was -6.7%.

In the case of `CCN(CC)CCCNC(=O)Cn1ncn2cccc2c1=O`, the inhibition was -3.9%.

Regarding `COc1cc(=O)n(C)c2ccccc12`, the inhibition is -3.8%.

Consider `COc1cccc(NS(=O)(=O)c2ccc3c(c2)C2C=CCC2C(c2ccc(C(=O)O)cc2)N3)c1` (centres undefined), for which the inhibition was 16.1%.

Consider `C#CCOc1ccc(/C=N/NC(=O)c2cccnc2)cc1OCC`, for which the inhibition was 1.2%.

For the compound `CCOC(=O)C1=C(CP(=O)(c2ccccc2)c2ccccc2)NC(=O)NC1c1ccc(OC)cc1` (centres undefined), the inhibition was 4%.

`O=C(O)C1CCCCC1C(=O)Nc1ccc(F)c(F)c1` (centres undefined): the inhibition was 51.4% (active).

Take `O=C(NCc1ccc(F)cc1)c1c2c(nc3ccccc13)CCC2`: the inhibition was 3.5%.

For the compound `CCCC(=O)NCCc1cc2ccc(C)c(C)c2[nH]c1=O`, the inhibition was 67.2% (active).

As to `COc1ccc(/C=C2\SC(=S)N(CCCC(=O)Nc3ccc(C(=O)O)cc3)C2=O)cc1OC`, the inhibition was -1.9%.

As for `CCOC(=O)N1CCN(c2cc(NCCC(=O)O)c3c4c(onc24)-c2ccccc2C3=O)CC1`, the inhibition was 3.3%.

As for `O=C(O)C1Nc2c(O)cccc2C2C=CCC12` (centres undefined), the inhibition was 52% (active).

Turning to `CCn1cc(C(=O)NCCCN(CC(C)C)CC(C)C)c(=O)c2cc(S(=O)(=O)N(C)C3CCCCC3)ccc21`, the inhibition is -0.6%.

For the compound `CCN(CCO)Cc1csc2ccc(Cl)cc12`, the inhibition was -3.3%.

`S=c1[nH]c(-c2ccc(Cl)cc2)cs1`: the inhibition was 74.6% (active).

As for `Cc1ccc(C(=O)COC(=O)c2cc(=O)[nH]c3ccccc23)cc1`, the inhibition is -5.1%.

`O=C(O)C1CCC(N2C(=O)C3CCCCC3C2=O)CC1` (centres undefined): the inhibition is -12.2%.

For `Cc1ccc(/C(O)=C2/C(=O)C(=O)N(CCN3CCOCC3)C2c2cccnc2)cc1` (centres undefined), the inhibition was -3.8%.

Consider `CC(=O)NS(=O)(=O)c1ccc(NC(=O)C2C3C=CC(C3)C2C(=O)O)cc1` (centres undefined), for which the inhibition is 59.6% (active).

As to `O=C1NC(c2ccc(Br)cc2)=N/C1=C/c1ccco1`, the inhibition was 9.9%.

With `CC(=O)c1ccc(N2C(=O)[C@@H]3C(CCC(N)=O)NC4(C(=O)Nc5c4ccc(Cl)c5C)[C@@H]3C2=O)cc1` (some centres undefined), the inhibition was -3.9%.

Turning to `CCCCOc1ccc(CN2CCSCC2)cc1`, the inhibition is -4.9%.

In general, inhibition refers to the drop in the measured response relative to a control, in per cent.
